# Compounds with a hit are over-represented: about 28% of the library has one in this group of screens.
# CYP2C9 act = human CYP2C9 activators, primary screen, biochemical, luminescence. Cytochrome P450 2C9 (Homo sapiens), P11712. recombinant CYP2C9, luciferin-H conversion; stronger effect = higher value; factor 1 = untreated enzyme, 0 = blocked. activation factor at 5 µM. actives 1.4% (n = 96,000);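 active = activation factor of 2 or more for CYP2C9 at a 5 µM dose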;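 note: 0 = sulfaphenazole-blocked wells and 1 = vehicle-only wells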
# Pyk2 oligo antag = antagonists of Pyk2 self-association, primary screen, Q293 cells, FERM NanoBiT luminescence, HTS; Protein-tyrosine kinase 2-beta (Homo sapiens), Q14289; AID 1347419, 2020; stronger effect = lower value; actives 0.83% (n = 99,000); z-score (the deposit names both 25 µM and 10 µM);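 active = Z-score of -3 or lower, scaled per plate to the spread of control and sample wells; inactive = z-score above -3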;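 note: negative z-score means lost luminescence so less FERM oligomerization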
# CYP2C19 inh = blockers of cytochrome P450 2C19 activity – biochemical, luminescence, ADME assay, primary screen; P33261; CYP2C19 Supersomes, luciferin-H EGE luminescence, 30 min; inhibition, % at 5 µM; actives 21% (n = 96,000);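 active = CYP2C19 inhibition above a set limit at 5 µM in the primary screen, cut at about 50% in these data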;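 note: plate controls were negative control wells for no effect and 2.5 mM tranylcypromine positive control for full effect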
# Target sequence (P33261 whole entry, looked up): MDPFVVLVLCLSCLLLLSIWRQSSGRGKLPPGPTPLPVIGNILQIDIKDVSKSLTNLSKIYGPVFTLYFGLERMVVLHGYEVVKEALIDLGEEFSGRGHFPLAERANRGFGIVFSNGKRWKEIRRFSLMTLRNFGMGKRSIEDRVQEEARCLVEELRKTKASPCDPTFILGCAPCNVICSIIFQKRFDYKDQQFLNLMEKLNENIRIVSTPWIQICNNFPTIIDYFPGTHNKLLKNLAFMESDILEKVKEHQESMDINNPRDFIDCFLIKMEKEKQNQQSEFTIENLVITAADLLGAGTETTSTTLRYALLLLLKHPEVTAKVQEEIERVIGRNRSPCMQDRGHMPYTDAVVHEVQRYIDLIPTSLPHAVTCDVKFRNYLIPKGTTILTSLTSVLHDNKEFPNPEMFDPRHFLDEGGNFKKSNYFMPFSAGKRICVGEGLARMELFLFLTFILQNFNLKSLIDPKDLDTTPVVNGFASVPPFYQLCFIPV
# CYP2C19 activ = human CYP2C19 activators, primary screen, biochemical, luminescence | recombinant CYP2C19, luciferin-H EGE luminescence; stronger effect = higher value; 0 = fully inhibited enzyme, 1 = untreated enzyme | AID 1025, 2008 | activation factor at 5 µM | 96,000 tested, under 10 active | Cytochrome P450 2C19 (Homo sapiens), P33261;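 active = activation factor of at least 2 at 5 µM in the primary screen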;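 note: 0 = wells with 2.5 mM tranylcypromine and 1 = vehicle-only wells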
# CYP2C9 inhib = blockers of cytochrome P450 2C9 activity – biochemical, luminescence, ADME assay, primary screen; actives 20% (n = 96,000); AID 777, 2007; P11712; inhibition, % at 5 µM; CYP2C9 Supersomes, luciferin-H conversion;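 active = blocking of liver enzyme CYP2C9 beyond about 50% at 5 µM, limit read from the data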
# * marks the source's active call; other numbers are inactive results; nt = no result given.
SMILES,CYP2C9 act,Pyk2 oligo antag,CYP2C19 inh,CYP2C19 activ,CYP2C9 inhib
CCNC(=S)NNC(=O)c1cc(C2CC2)nc2ccccc12,0.5,1.16,-11.0,1.1,50.9*
Cc1cc2n(n1)C(c1ccc3c(c1)OCO3)Nc1c(C)cccc1-2 (stereo not drawn),0.1,-0.64,98.5*,0,92.2*
Cc1ccc(CNC(=O)/C(C#N)=C\c2ccc(N(C)C)cc2)cc1,1,nt,-3.5,1,1.1
CCOC(=O)c1c(NC=O)sc2c1CCC2,1.4,nt,-7.1,1.1,-38.0
CCOc1ccc(S(=O)(=O)NNC(=O)c2cc3ccccc3o2)cc1,nt,0.65,nt,nt,nt
Cc1nc(N/C(N)=N/S(=O)(=O)c2ccc([N+](=O)[O-])cc2)nc2ccccc12,nt,1.39,nt,nt,nt
CCOC(=O)C1=C(C)N(C)C(=O)NC1c1cc2c(cc1Br)OCO2 (stereo not drawn),0.6,-0.38,62.0*,0.4,37.6
NC(=O)C1CCN(C(=O)c2ccc(NC3=NC4CS(=O)(=O)CC4S3)cc2)CC1 (stereo not drawn),1,nt,-5.9,1.1,1.9
COc1ccc(C(=O)Nc2ccc(S(=O)(=O)NCc3ccco3)cc2)cc1OC,1.1,0.22,-3.5,1,-5.1
CC(=O)N(c1ccc(Cl)cc1)c1c[nH]c2ccccc12,0.3,-1.83,91.8*,0.1,69.6*
COc1ccccc1C(c1nnnn1C(C)(C)C)N1CCCc2ccccc21 (stereo not drawn),0.7,1.49,12.1,0.9,27.8
CN1CCN(CC(=O)N(C)c2nc(-c3ccccc3)cs2)CC1,0.9,0.16,8.9,0.9,12.9
O=C(NCCSCc1c(F)cccc1Cl)c1ccco1,0.3,1.41,79.6*,0.2,74.8*
CC1CCCC(NS(=O)(=O)c2ccc3c(c2)OCCO3)C1C (stereo not drawn),0.4,-1.2,97.0*,0,61.3*
Cc1noc(C)c1C(=O)NCCCN1CCCC1=O,1.2,-0.48,-12.8,1.1,-16.0
CCOC(=O)C1=C(C)NC(C)=C(C(=O)OCC)C1/C=C/c1ccccc1,0.3,-2.75,68.4*,0.3,70.1*
COC(=O)C1=C(C(=O)OC)SC(=C2C(=S)C(C)(C)N(C(=O)C3CC3)c3ccccc32)S1,0.2,-2.4,69.4*,0.3,77.7*
CNc1nc(C)c(C(=O)OCC(=O)OC)s1,1,1.68,5.7,0.9,4.7
CC1=C(C(=O)OCc2ccccc2)C(c2cccnc2)n2ncnc2N1 (stereo not drawn),0.9,1.29,34.6,0.7,13.0
CC(C)CCCC(C)NS(=O)(=O)Cc1ccccc1 (stereo not drawn),0.1,0.76,54.7*,0.5,91.9*
COCc1cc(C)nc(SCC(=O)Nc2ccc(C)c(C)c2)c1C#N,1,-0.57,40.6,0.6,-1.8
COc1ccc(C(=O)NCCc2nnc(SCC(=O)Nc3ccc(Br)cc3)n2C)cc1,0.3,1.89,21.0,0.8,65.3*
CCOc1ccc(-c2nc(C#N)c(NC3CC3)o2)cc1,0.8,0.07,68.9*,0.3,24.6
CCOC(=O)c1ccc(CSc2nnc(C)n2N)o1,0.8,1.16,-22.5,1.2,20.5
COc1ccc(Cl)c(S(=O)(=O)N2CCCC2)c1,2.8*,0.57,79.8*,0.2,-183.2
SMILES,CYP2C9 act,Pyk2 oligo antag,CYP2C19 inh,CYP2C19 activ,CYP2C9 inhib
CCc1ccc(OC)c(S(=O)(=O)Nc2ccccc2C)c1,0.3,-0.15,33.9,0.7,73.3*
Cn1nnnc1SCCNCc1cccnc1,0.7,2.18,17.9,0.8,28.9
CCOC(=O)c1sc(Nc2ccc(C)cc2C)nc1C,0.1,-2.82,17.3,0.8,88.4*
O=C(CSc1nc2ccccc2o1)Nc1ccc(Cl)cc1,0.5,1.67,23.9,0.8,49.7
Cc1onc(-c2ccccc2Cl)c1C(=O)Nc1nnc(-c2ccc(Br)cc2)s1,0.6,nt,13.9,0.9,40.3
O=C(Nc1nc(-c2cc(Cl)sc2Cl)cs1)c1cccs1,0.2,-2.94,32.8,0.7,83.2*
CO/N=C(/CS(=O)Cc1ccccc1Cl)c1ccc(Cl)cc1Cl (stereo not drawn),1,-1.16,83.1*,0.2,1.0
CCOC(=O)CSc1nc2ccccc2n1CC(=O)NC(C)(C)C,0.8,0.15,16.1,0.8,20.5
CC(C)c1ccccc1NC(=O)Cn1c(-c2ccccc2Cl)nc2ccccc21,nt,0.03,nt,nt,nt
O=C(C1CC(=O)N(C2CCCC2)C1)N1CCC(Cc2ccccc2)CC1 (stereo not drawn),0.7,0.15,5.0,0.9,31.8
O=C(Nc1ccc(-c2nc3ccc(NC(=O)c4cccs4)cc3[nH]2)cc1)c1cccs1,0.8,-0.48,11.2,0.9,21.2
CCOc1ccc(CCNS(=O)(=O)c2cccc3nsnc23)cc1OCC,0.4,0.23,85.5*,0.1,56.6*
CCS(=O)(=O)N1Cc2ccccc2CC1C(=O)Nc1nc2ccccc2s1 (stereo not drawn),nt,0,nt,nt,nt
CCc1nnc(NC(=O)Cn2c(=O)oc3ccccc32)s1,0.3,-0.75,63.7*,0.4,72.7*
Cc1nc2c(c(=O)n1CCC1=CCCCC1)c1nc3ccccc3nc1n2/N=C/c1ccccc1,0.6,-0.81,8.6,0.9,35.1
Cc1ccc(S(=O)(=O)N(CC(=O)N/N=C/c2cccc(Cl)c2)c2cccc3cccnc23)cc1,1,0.41,-4.4,1,1.0
c1ccc(-c2ccc(OCCCn3cncn3)cc2)cc1,0.3,-0.07,70.1*,0.3,71.4*
COc1ccccc1NC(=O)N(CCN(C)C)Cc1cc2cc(C)ccc2[nH]c1=O,1.2,2.09,5.7,0.9,-19.0
Cc1c(C(=O)NCc2ccco2)sc2nc(-c3ccccc3)cn12,0.6,nt,28.7,0.7,40.3
CC1CCc2c(sc3nc(CN4CCOCC4)nc(NS(=O)(=O)c4cccc([N+](=O)[O-])c4)c23)C1 (stereo not drawn),0.2,5.38,26.3,0.7,84.1*
COC(=O)/C=C1/S/C(=N/NC(=O)c2ccccc2C)NC1=O,0.2,-0.33,5.6,0.9,78.3*
N=C1/C(=C/c2cccn2CCOc2ccccc2)C(=O)N=C2SC=C(c3ccccc3)N12,nt,-1.15,nt,nt,nt
O=C(Nc1ccc(CN2CCOCC2)cc1)c1ccc(-c2ccc(Br)cc2)o1,0.8,-1.5,18.2,0.8,23.1
COC(=O)c1nn(-c2ccccc2)c(-c2ccccc2)c1C(=O)c1ccccc1,0.6,-3.33*,33.9,0.7,43.0
CCn1c(Sc2ccc(N)cc2Cl)nc2ccccc21,2.3*,-1.83,87.0*,0.1,-126.9
Cc1ccc2c(c1)N(CCC(=O)NCc1cccnc1)C(=O)CO2,0.8,-0.24,44.1,0.6,20.5
CCOC(=O)c1c(NC(=O)c2noc3c2CCCC3)sc(C)c1C,0.9,nt,-1.7,1,7.3
O=C1c2cccnc2C(=O)N1Cc1ccc(F)cc1,1,0.13,18.3,0.8,3.4
CCn1c(SCc2cccnc2)nnc1-c1c[nH]c2ccccc12,0.5,nt,89.2*,0.1,45.1
COc1ccc(NC(C)c2cc(Cl)ccc2O)cc1 (stereo not drawn),0.5,-1.22,58.4*,0.4,49.4
